Calls of active or inactive are those of the source. Unless noted, how the calls were made is not given here.
Legend:
[1] = test system: XIP peptide (Xip251-270) binding; test: XIP fragment 251-270 binding compounds – biochemical, small-molecule microarray, fluorescence 635/667 nm, 0.1 µg/mL protein, primary screen (AID 1182); conditions: fluorescent protein binding, 635 nm, higher = more signal, called active from +8 up or from −8 down
XIP peptide (Xip251-270) = test: compounds binding XIP fragment 251-270 – biochemical, small-molecule microarray, fluorescence 635/667 nm, 0.5 µg/mL protein, primary screen (AID 1183); conditions: fluorescence 635 nm, higher = more signal
[2] = blood-stage malaria parasite viability loss – strain 3D7, DAPI fluorescence, 100 nL, primary screen (AID 1184);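 further: parasites grown inside human red blood cells in medium with human serum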; conditions: P. falciparum 3D7 growth, 3 d, higher = more signal
[3] = target: Homeobox protein Hox-A13 (Mus musculus) (UniProt Q62424); test: disruptors of Hoxa13 oligonucleotide interaction – biochemical, fluorescence polarization, labeled oligonucleotide, primary screen (AID 1185); conditions: Hoxa13:DNA binding, 15 min, higher = more signal, called active from +8 up or from −8 down
Sequence of Homeobox protein Hox-A13 (Mus musculus) (Q62424 whole entry, looked up): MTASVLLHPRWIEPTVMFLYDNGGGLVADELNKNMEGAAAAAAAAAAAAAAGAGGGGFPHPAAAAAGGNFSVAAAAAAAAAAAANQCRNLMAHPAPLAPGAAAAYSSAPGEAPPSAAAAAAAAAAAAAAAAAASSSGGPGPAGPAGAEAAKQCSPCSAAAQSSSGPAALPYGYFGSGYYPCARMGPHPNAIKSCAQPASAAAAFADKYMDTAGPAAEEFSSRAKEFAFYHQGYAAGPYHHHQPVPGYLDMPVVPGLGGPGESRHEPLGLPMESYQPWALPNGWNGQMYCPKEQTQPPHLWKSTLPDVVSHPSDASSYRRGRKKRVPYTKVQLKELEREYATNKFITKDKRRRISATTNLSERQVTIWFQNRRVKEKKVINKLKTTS

[4] = blockers of DNA damage checkpoint Chk1 activation – imaging, HeLa, hydroxyurea, phospho-Chk1 antibody, percent positive cells, primary screen (AID 1186); conditions: hydroxyurea-induced phospho-Chk1 immunofluorescence imaging, higher = more signal
[5] = blockers of DNA damage checkpoint Chk1 activation – imaging, HeLa, hydroxyurea, phospho-Chk1 nuclear intensity, primary screen (AID 1187); conditions: hydroxyurea-induced phospho-Chk1 immunofluorescence imaging, higher = more signal

| Compound | composite z-score [1] | composite z-score (XIP peptide (Xip251-270)) | z-score [2] | z-score [3] | z-score [4] | z-score [5] |
| --- | --- | --- | --- | --- | --- | --- |
| CCCCC(=C=CC[C@@H](O)c1ccc(CO)o1)CCO | 0.54 (inactive) | 0.218 | 0.0728 | -4.16 (inactive) | -0.364 (inactive) | -0.13 (inactive) |
| COC(=O)c1c(CC[C@@H](CO)NC(=O)NCCc2c[nH]c3ccccc23)oc(C(=O)Cc2ccccc2)c1C(=O)OC | 1.4 (inactive) | 0.713 | -0.0066 | -6.54 (inactive) | -0.216 (inactive) | -0.098 (inactive) |
| COC(=O)[C@@]1(Cc2ccc(OC)cc2)[C@H]2c3cc(C(=O)N4CCCC4)n(CCc4ccc(O)c(O)c4)c3C[C@H]2CN1C(=O)c1ccccc1 | 1.75 (inactive) | 0.83 | -1.62 | -6.01 (inactive) | 0.264 (inactive) | 0.379 (inactive) |
| COCCOC(=O)N1C(=O)[C@@]2(c3cc(C#CCCO)ccc31)[C@H](c1ccc(O)cc1)N1[C@H](c3ccccc3)[C@H](c3ccccc3)OC(=O)[C@H]1[C@@H]2C(=O)N1CCN(c2ncccn2)CC1 | 0.729 (inactive) | 0.831 | -1.13 | -2.37 (inactive) | -0.264 (inactive) | -0.0303 (inactive) |
| COC(=O)c1c(CC[C@@H](CO)NC(=O)N[C@H](Cc2ccccc2)Cn2cc(-c3ccccn3)nn2)oc(C(C)=O)c1C(=O)OC | 0.593 (inactive) | 0.0667 | 0.0007 | -4.84 (inactive) | 0.269 (inactive) | 0.15 (inactive) |
| CCC(CC)C(O)C1C=CC2C(=O)N(c3ccccc3)C(=O)C2N1Nc1ccccc1 (stereo unspecified) | 0.285 (inactive) | 0.816 | 0.0789 | -3.76 (inactive) | 0.263 (inactive) | 0.0193 (inactive) |
| CCOC(=O)C1=CC[C@@H](c2ccccc2)N(S(=O)(=O)c2ccc(C)cc2)[C@H]1c1ccc(CC)cc1 | -0.223 (inactive) | 0.487 | -1.89 | 0.868 (inactive) | -0.0619 (inactive) | -0.606 (inactive) |
| C#CCN(C/C=C/c1ccccc1)[C@H](CO)c1ccccc1 | -0.333 (inactive) | -0.384 | -0.213 | -6.53 (inactive) | -0.209 (inactive) | -0.753 (inactive) |
| CCOC(=O)C1=C[C@@H](C(C)C)N(S(=O)(=O)c2ccc(C)cc2)[C@H]1c1ccccc1F | 1.01 (inactive) | 0.489 | -0.864 | -1.17 (inactive) | 0.503 (inactive) | 0.969 (inactive) |
| O=C(CS)NCCCCCNC(=O)[C@H]1C[C@H]2C(=O)NCC(=O)N2[C@H]1c1cccc(OCCO)c1 | -0.109 (inactive) | 0.388 | 1.01 | -1.67 (inactive) | -0.56 (inactive) | -0.321 (inactive) |
| [N-]=[N+]=Nc1ccccc1[C@H]1OC(c2ccc(OCCCO)cc2)=N[C@@]1(CCS(=O)(=O)c1ccccc1)C(=O)NCc1ccccc1 | 0.273 (inactive) | 0.774 | -2.48 | -1.99 (inactive) | 0.517 (inactive) | 0.227 (inactive) |
| COC(=O)[C@@]1(Cc2ccccc2)[C@H]2c3cc(C(=O)N4CCCC4)n(Cc4c(CO)[nH]cc(C)c4=O)c3C[C@H]2CN1C(=O)c1ccccc1 | -0.528 (inactive) | 0.704 | -1.46 | -5.81 (inactive) | 0.754 (inactive) | 0.672 (inactive) |
| CN1C(=O)C2C=CC(C(O)c3ccccc3)N(N3CCCCC3)C2C1=O (stereo unspecified) | 0.344 (inactive) | 0.797 | -0.261 | -5.01 (inactive) | 0.246 (inactive) | -0.455 (inactive) |
| O=C1O[C@@H](c2ccccc2)[C@@H](c2ccccc2)N2[C@@H](c3ccc(OCCO)cc3)[C@]3(C(=O)Nc4ccc(C#CC5=CCCCC5)cc43)[C@@H](C(=O)N3CCCCCCC3)[C@H]12 | 1.43 (inactive) | 0.679 | -2.22 | -15.4 (active) | 0.201 (inactive) | 0.474 (inactive) |
| O=c1cccc(-c2ccccc2Cl)o1 | -0.143 (inactive) | -0.231 | 0.382 | -0.226 (inactive) | 0.266 (inactive) | -0.26 (inactive) |
| C=CCN1C(=O)[C@]2(Cc3ccccc3)N=C(c3ccc(OCCCO)cc3)O[C@@H]2c2ccccc21 | 0.7 (inactive) | 0.812 | -2.1 | -1.6 (inactive) | -0.535 (inactive) | -0.461 (inactive) |
| O=C(CS)NCCCCCNC(=O)[C@@H]1C[C@@H]2C(=O)NCC(=O)N2[C@@H]1c1cccc(OCCO)c1 | 1.96 (inactive) | 0.343 | 0.082 | -3.25 (inactive) | -0.128 (inactive) | 0.361 (inactive) |
| COCCOC(=O)N1C(=O)[C@@]2(c3cc(C#CC4(O)CCCCCC4)ccc31)[C@H](C(=O)Nc1nc3ccccc3s1)[C@H]1C(=O)O[C@H](c3ccccc3)[C@H](c3ccccc3)N1[C@@H]2c1ccccc1OCCO | 1.77 (inactive) | 0.748 | -1.43 | 2.95 (inactive) | 0.203 (inactive) | 0.693 (inactive) |
| COc1cc2c(cc1O)C(c1cccs1)N(Cc1cccc(OC(F)(F)F)c1)CC2 (stereo unspecified) | 1.78 (inactive) | 0.775 | -1.9 | -2.17 (inactive) | -1.02 (inactive) | -2.12 (inactive) |
| CC[C@@H]1C=C(C(=O)O)[C@H](c2cccc3ccccc23)N1S(=O)(=O)c1ccc(C)cc1 | 0.406 (inactive) | 0.437 | -0.509 | -1.85 (inactive) | -1.25 (inactive) | -1.44 (inactive) |
| C=CCNC(=O)[C@@H]1[C@H]2C(=O)O[C@H](c3ccccc3)[C@H](c3ccccc3)N2[C@H](c2ccc(OCCO)cc2)[C@@]12C(=O)N(C(=O)OCCOC)c1ccc(C#CCNC(N)=O)cc12 | -0.121 (inactive) | 0.842 | -1.29 | -1.4 (inactive) | 0.111 (inactive) | 0.487 (inactive) |
| COCCCNC(=O)[C@]1(Cc2ccccc2)N=C(c2ccc(OCCCO)cc2)O[C@@H]1c1ccccc1CN=[N+]=[N-] | 1.88 (inactive) | 0.711 | -2.33 | -3.2 (inactive) | -0.6 (inactive) | -0.537 (inactive) |
| CC(c1ccccc1)C(O)C1C=CC2C(=O)N(c3ccccc3)C(=O)C2N1Nc1ccccc1 (stereo unspecified) | 1.06 (inactive) | 0.807 | -0.417 | -2.4 (inactive) | 0.2 (inactive) | 0.175 (inactive) |
| C=C(CCCC)/C(=C/C[C@@H](OC(C)=O)c1cccc(OCCO)c1)c1cnc2ccccc2c1 | -0.276 (inactive) | 0.114 | -2.99 | -4.61 (inactive) | -0.24 (inactive) | -0.359 (inactive) |
| O=C1C2C=CC(C(O)c3ccc4c(c3)OCO4)N(Nc3ccc([N+](=O)[O-])cc3)C2C(=O)N1c1ccccc1 (stereo unspecified) | -0.164 (inactive) | 0.473 | -0.54 | -4.87 (inactive) | 0.0611 (inactive) | -0.825 (inactive) |
| COC(=O)C(CC#Cc1ccc2c(c1)[C@]1(C(=O)N2)[C@H](c2ccc(O)cc2)N2[C@H](c3ccccc3)[C@H](c3ccccc3)OC(=O)[C@H]2[C@@H]1C(=O)N1CCN(c2ncccn2)CC1)C(=O)OC | 0.655 (inactive) | 0.826 | -2.26 | -1.65 (inactive) | -0.231 (inactive) | -0.514 (inactive) |

From PubChem BioAssay
